Test results published in PubChem BioAssay AID743158 (Broad Institute, 2013).
Entries with a potency or affinity are not part of this list. The source made the active and inactive calls.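 How the source made its calls: active means cell killing with a fitted half-maximal concentration at most twice the top valid dose tried; inconclusive means flat fit between -70 and -30 percent, or an invalid fit; inactive means the rest.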

experiment: viability loss in A549 lung cancer cells – cell-based, CellTiter-Glo luminescence, dry powder, set 5, cytotoxicity control, dose response (AID 743158); conditions: CellTiter-Glo ATP luminescence, 72 h; series mostly up to 26 µM; activity change, negative = cytotoxicity: at the top concentration

**Q.** For CCOC(=O)c1c(NC(=O)CNCCN(C)C)sc(C)c1-c1ccccc1, which “activity change, negative = cytotoxicity” value is on record?
**A.** Its value is 19.6% (inactive).

**Q.** Which “activity change, negative = cytotoxicity” value does the source give for Cc1ccc(OCCn2cnc3ccccc32)cc1 here?
**A.** The value was 13.4% (inactive).

**Q.** Which outcome does the source give for O=c1[nH]c2ccccc2n1CCOc1ccccc1 here?
**A.** The outcome was “inactive”.

**Q.** For Cc1ccc(OCCn2c(C)nc3ccccc32)cc1, which “activity change, negative = cytotoxicity” value is on record?
**A.** Its value is 15.3% (inactive).

**Q.** For c1ccc(OCCn2cnc3ccccc32)cc1, which “activity change, negative = cytotoxicity” value is on record?
**A.** The value was -5.44% (inactive).

**Q.** With S=c1[nH]c2ccccc2n1CCOc1ccc(Cl)cc1 as the molecule, how does the “activity change, negative = cytotoxicity” value read?
**A.** The value was 21.4% (inactive).

**Q.** For S=c1[nH]c2ccccc2n1CCOc1ccccc1, which “activity change, negative = cytotoxicity” value is on record?
**A.** Its value is -11.1% (inactive).

**Q.** For Cc1cccc(OCCn2c(=S)[nH]c3cc(C(F)(F)F)ccc32)c1, which “activity change, negative = cytotoxicity” value is on record?
**A.** The value was -7.82% (inactive).

**Q.** With COC(=O)C1=C(C)N(Cc2ccc(Br)cc2)C(=S)NC1c1ccc(OC)cc1 (configuration not stated) as the molecule, how does the “activity change, negative = cytotoxicity” value read?
**A.** Its value is 7.24% (inactive).

**Q.** With Cc1ccc(OCCn2c(=S)[nH]c3ccccc32)c(C(C)C)c1 as the molecule, how does the outcome read?
**A.** The outcome was “inactive”.

**Q.** For CCOC(=O)c1c(-c2ccc(OC)cc2)csc1NC(=O)CN(C)CC(=O)N(C)C, which “activity change, negative = cytotoxicity” value is on record?
**A.** Its value is -0.238% (inactive).

**Q.** Which “activity change, negative = cytotoxicity” value does the source give for Fc1cccc2c1[nH]c(=S)n2CCOc1ccccc1 here?
**A.** The value was 22.4% (inactive).

**Q.** For Cc1ccc(OCCn2c(SCCO)nc3ccccc32)c(C(C)C)c1, which “activity change, negative = cytotoxicity” value is on record?
**A.** Its value is -1.14% (inactive).

**Q.** With CCOc1ccc(OCCn2c(=S)[nH]c3ccccc32)cc1 as the molecule, how does the “activity change, negative = cytotoxicity” value read?
**A.** The value was -5.18% (inactive).

**Q.** With Cc1ccc(OCCn2c(=S)[nH]c3ccccc32)cc1 as the molecule, how does the “activity change, negative = cytotoxicity” value read?
**A.** Its value is -5.22% (inactive).

**Q.** Which “activity change, negative = cytotoxicity” value does the source give for COC(=O)C1=C(C)N(Cc2ccc(F)cc2)C(=S)NC1c1cccc(F)c1 (configuration not stated) here?
**A.** Its value is 12.2% (inactive).

**Q.** Which “activity change, negative = cytotoxicity” value does the source give for Fc1ccccc1OCCn1c(=S)[nH]c2ccccc21 here?
**A.** Its value is 8.89% (inactive).

**Q.** Which “activity change, negative = cytotoxicity” value does the source give for S=c1[nH]c2cccc(Cl)c2n1CCOc1ccccc1 here?
**A.** Its value is 3.73% (inactive).

**Q.** With COC(=O)C1=C(C)N(Cc2ccc(Br)cc2)C(=S)NC1c1ccc(F)cc1 (configuration not stated) as the molecule, how does the “activity change, negative = cytotoxicity” value read?
**A.** The value was 14.4% (inactive).

**Q.** Which “activity change, negative = cytotoxicity” value does the source give for CCOC(=O)c1c(NC(=O)CN2CCN(C)CC2)sc(C)c1-c1ccc(C)cc1 here?
**A.** Its value is 1.65% [at 12 µM] (inactive).

**Q.** With CCOC(=O)c1c(-c2ccc(F)cc2)csc1NC(=O)CN1CCN(CC)CC1 as the molecule, how does the “activity change, negative = cytotoxicity” value read?
**A.** The value was 7.96% (inactive).

**Q.** With COC(=O)C1=C(C)N(Cc2ccc(Cl)cc2)C(=S)NC1c1ccc(Br)cc1 (configuration not stated) as the molecule, how does the “activity change, negative = cytotoxicity” value read?
**A.** Its value is 10.9% (inactive).

**Q.** Which “activity change, negative = cytotoxicity” value does the source give for Cc1ccc(C(C)C)c(OCCn2c(=S)[nH]c3ccccc32)c1 here?
**A.** The value was -4.67% [at 12 µM] (inactive).

**Q.** Which “activity change, negative = cytotoxicity” value does the source give for Cc1ccc2c(c1)[nH]c(=S)n2CCOc1ccccc1 here?
**A.** Its value is 22.8% (inactive).

**Q.** For Cc1ccccc1OCCn1c(=S)[nH]c2ccccc21, which “activity change, negative = cytotoxicity” value is on record?
**A.** Its value is 6.12% (inactive).

**Q.** For COC(=O)C1=C(C)N(Cc2ccccc2)C(=S)NC1c1ccc(Br)cc1 (configuration not stated), which “activity change, negative = cytotoxicity” value is on record?
**A.** Its value is 11.9% (inactive).

**Q.** Which “activity change, negative = cytotoxicity” value does the source give for CCOC(=O)c1c(-c2ccc(F)cc2)csc1NC(=O)CN1CCN(C)CC1 here?
**A.** Its value is 5.49% (inactive).
